From PubChem
ANO1 activ: activates or potentiates the mouse TMEM16A chloride channel; Q8BHY3; B-score at 10 µM; HEK293 TMEM16A/YFP-H148Q/I152L, iodide quench fluorescence; hits give low values; 0.3% of 340,000 active;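 active means fluorescence-ratio B-score plate-corrected deviation score at least 3 library SD below zero, with starting fluorescence score within 5 deviations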;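 further: channel opened by trigger with iodide after compound preincubation; score built on the fluorescence ratio of max minus min over baseline; more negative score means more quench and so TMEM16A activation or potentiation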
TMEM16A inh: mouse TMEM16A channel inhibition, primary screen; Q8BHY3; HEK293 TMEM16A/YFP iodide influx fluorescence, ionomycin; normalized B-score (activity score, 25-100; higher = stronger inhibition) at 10 µM; 1.2% of 310,000 active; AID 588511;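 active means ratio plate-corrected score three or more library SD toward inhibition, starting fluorescence score within five deviations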;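 further: score derived from kinetic fluorescence span divided by baseline fluorescence per well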
CHT inh: inhibitors of human choline transporter CHT | Q9GZV3 | CHT-expressing cells, membrane potential dye, choline response; hits give low values | B-score at 10 µM | 0.86% of 310,000 active | AID 488975;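 active means B-score over 3 SD under the library average, and starting fluorescence ratio not unusually high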;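 further: choline stimulus applied at its EC90 after an EC20 pre-addition; B-score computed on integrated fluorescence ratio after choline addition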
CHT allo act: allosterically activates the human high affinity choline transporter; AID 488977; 0.49% of 310,000 active; B-score at 10 µM; Q9GZV3; CHT-expressing cells, membrane potential dye, choline EC20; hits give high values; LV-AA mutant CHT in HEK293 cells;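 active means initial fluorescence not abnormally high and integrated response B-score, plate-corrected, over 3 SD above library mean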
CHT inh conf: human CHT inhibition, confirmatory screen | shares compounds with CHT inh | CHT-expressing cells, choline membrane potential dye; LV-to-AA substituted CHT, HEK293 cells | CHT activity remaining % of control (hits give low values), % at 10 µM | 70% of 2,400 active;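 active means choline transporter activity left, mean of duplicates at 10 µM, below buffer-only control mean minus 3 SD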;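 further: depolarization triggered by choline at its EC90 following an EC20 pre-addition; 0% = hemicholinium-3 full block and 100% = buffer-only control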
HEK293 MPD ctr: counter-screen for CHT inhibitors: effect in parental HEK293 cells; AID 493222; membrane potential dye, choline response; active = decrease or increase beyond buffer ±3SD; membrane potential ratio readout (active if shifted either direction beyond buffer ±3SD; no single direction) at 10 µM; shares compounds with CHT inh; 4% of 2,400 active;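 further: parental cells lack the transporter so any hit is non-specific; ratio is peak minus trough fluorescence over baseline after EC90 choline challenge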
Numbers without * were called inactive; i = inactive; x = not tested or not shown. An excerpt weighted towards active compounds, which were near 2.4% of everything screened.

SMILES	ANO1 activ	TMEM16A inh	CHT inh	CHT allo act	CHT inh conf	HEK293 MPD ctr
CCC(=O)Nc1ccc(Nc2nc(C)c([N+](=O)[O-])c(Nc3ccc(NC(=O)CC)cc3)n2)cc1	i	i	i	i	x	x
O=C(N/N=C/c1cccs1)c1cccc(S(=O)(=O)Nc2ccc(Cl)cc2)c1	i	i	-5.5*	i	i	i
CC1=NN(c2ccccc2)C(=O)/C1=C/c1cn(C)c2ccccc12	i	i	i	i	x	x
O=C(CN(Cc1ccccc1F)S(=O)(=O)c1ccc(Cl)cc1)NCCC1=CCCCC1	i	i	i	i	x	x
CCCCc1cc(O)c(CCCC)c(O)c1	i	100*	-5.2*	i	67%*	i
CCCc1cc2c(=O)c(-c3ccccn3)c(C)oc2cc1O	i	i	-12*	i	9.4%*	i
c1ccc(CCCCN2C(Nc3ccccc3)=NC[C@@H]2Cc2ccccc2)cc1	i	i	-7.5*	i	32%*	i
COc1cc(C(CCN2CCCCC2)c2c(OC)cc(OC)c3c(-c4ccccc4)cc(=O)oc23)cc(OC)c1OC (stereo not given)	i	i	-8.1*	i	44%*	i
CCN(CC(=O)NCC(=O)Nc1ccc(Br)cc1C)Cc1ccccc1	i	i	i	i	x	x
COCCNC(=O)c1csc(Nc2cccc3ccccc23)n1	i	i	i	i	x	x
COc1cc2c(cc1OC)-c1cc(N3CCCc4ccccc43)nc(=O)n1CC2	i	i	-6.3*	i	70%*	i
NC(=O)C1CCN(C(=O)NC(=O)c2ccccc2)CC1	i	i	i	i	x	x
O=C(O)c1cc([N+](=O)[O-])ccc1NCc1ccccc1Cl	i	i	-5.6*	i	i	i
Cc1cc(C)c(C)c(S(=O)(=O)NCC(=O)Nc2sc3c(c2C(N)=O)CCCC3)c1C	i	i	i	i	x	x
CCCCNC(=O)CSc1nnc(NC(C)=O)s1	i	i	i	i	x	x
O=C(O)Cc1nc(-c2cccnc2)sc1-c1ccc(Br)cc1	i	i	i	i	x	x
Cc1cccc(C(=O)Nc2cccc(OCC(=O)O)c2)c1	i	i	-5*	i	57%*	i
Cc1nc(SCC(N)=O)[nH]c(=O)c1Cc1ccc(OC(C)C)cc1	i	i	-6.1*	i	i	i
COc1cccc(-c2cc(C(=O)NN3CCOCC3)c3ccccc3n2)c1	i	i	-10*	i	i	i
CSc1nc(O)c(C(c2cccc([N+](=O)[O-])c2)c2c(O)nc(SC)[nH]c2=O)c(=O)[nH]1	i	i	i	i	x	x
Cc1ccc(-n2nc3c(=O)n(C(C)C(=O)NCCCc4ccccc4)nc(C)c3c2C)cc1 (stereo not given)	i	i	-5*	i	i	i
COc1ccc(OCC(=O)N/N=C/C=C/c2ccccc2)cc1	i	i	-7.9*	i	69%*	i
COc1ccccc1NS(=O)(=O)c1cccc(C(=O)NCC(c2ccco2)N2CCCC2)c1 (stereo not given)	i	x	x	x	x	x
O=C(CNC(=O)c1ccco1)N/N=C/c1cccs1	i	i	i	i	x	x
C#CCOCCOCCOCCNc1nc(N2CCN(C(=O)CCCCCCCCCCNC(=O)[C@@H](CCSC)n3cc(CCO)nn3)CC2)nc(N2CCN(C(=O)CCCCCCCCCCNC(=O)[C@H](CO)n3cc(CCCCCN)nn3)CC2)n1	i	i	i	i	x	x
Cc1ccccc1C(=O)OC(C)CN1CCN(C)CC1 (stereo not given)	i	i	-6.1*	i	46%*	i
COc1cc(NC(=O)c2csc(-c3ccncc3)n2)cc(C(=O)Nc2cccc(C(F)(F)F)c2)c1	i	i	-8.6*	i	26%*	i
CN1Cc2sc(N)c(C#N)c2CC1(C)C	i	i	-9*	i	33%*	i
CC(=O)c1cc2c(cc1NC(=O)CCNC(=O)c1ccccc1Cl)OCO2	i	i	-5.6*	i	50%*	i
